Results: PMC7862700, “An all-to-all approach to the identification of sequence-specific readers for epigenetic DNA modifications on cytosine”

Columns and labels:
Test in all cases: DAPPL (digital affinity profiling via proximity ligation, sequencing); 10 mM Tris-HCl pH 7.5, 50 mM NaCl, 1 mM DTT, 4% glycerol, room temperature, 30 min; GST-TFs on glutathione beads, 16-mer random dsDNA library, 0.1% formaldehyde crosslink after washing; high values mean tight binding
FLI1 = biological target: T1, FLI1 (Homo sapiens, UniProt Q01543 1-452); details: protein: recombinant; tags: N-terminal GST; dsDNA, one strand shown
T1 sequence: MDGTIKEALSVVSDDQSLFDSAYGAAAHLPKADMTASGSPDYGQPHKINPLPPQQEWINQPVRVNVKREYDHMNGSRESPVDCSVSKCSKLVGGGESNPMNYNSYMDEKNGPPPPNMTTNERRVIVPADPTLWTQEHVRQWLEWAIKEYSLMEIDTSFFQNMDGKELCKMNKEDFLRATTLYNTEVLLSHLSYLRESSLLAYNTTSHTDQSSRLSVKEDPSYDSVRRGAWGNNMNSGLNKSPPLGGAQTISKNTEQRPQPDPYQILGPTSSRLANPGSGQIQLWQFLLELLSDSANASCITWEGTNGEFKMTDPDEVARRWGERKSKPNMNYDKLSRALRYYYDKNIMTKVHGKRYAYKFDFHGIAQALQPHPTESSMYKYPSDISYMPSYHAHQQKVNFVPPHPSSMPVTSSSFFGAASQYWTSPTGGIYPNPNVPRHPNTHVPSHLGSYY
Summary of the method: (§1)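 Beads coated with glutathione captured GST-fused human transcription factors that had been expressed in yeast, and the factors were then given DNA barcodes and pooled with a tag-only sample. The pools were incubated with 200 nmole of a random double-stranded 16-mer DNA library in Tris/NaCl/DTT/glycerol buffer for 30 min at room temperature, washed, crosslinked with 0.1% formaldehyde and proximity-ligated with BsaI/T4 ligase at 37 °C for 1 h. PCR amplification and Illumina NextSeq500 sequencing came last. Binding signal is each hexamer's read frequency for a factor divided by its frequency for the tag-only sample.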

ELK1 = biological target: T2, ELK1 (Homo sapiens, UniProt P19419 1-428); details: protein: recombinant; tags: N-terminal GST; dsDNA, one strand shown
T2 sequence: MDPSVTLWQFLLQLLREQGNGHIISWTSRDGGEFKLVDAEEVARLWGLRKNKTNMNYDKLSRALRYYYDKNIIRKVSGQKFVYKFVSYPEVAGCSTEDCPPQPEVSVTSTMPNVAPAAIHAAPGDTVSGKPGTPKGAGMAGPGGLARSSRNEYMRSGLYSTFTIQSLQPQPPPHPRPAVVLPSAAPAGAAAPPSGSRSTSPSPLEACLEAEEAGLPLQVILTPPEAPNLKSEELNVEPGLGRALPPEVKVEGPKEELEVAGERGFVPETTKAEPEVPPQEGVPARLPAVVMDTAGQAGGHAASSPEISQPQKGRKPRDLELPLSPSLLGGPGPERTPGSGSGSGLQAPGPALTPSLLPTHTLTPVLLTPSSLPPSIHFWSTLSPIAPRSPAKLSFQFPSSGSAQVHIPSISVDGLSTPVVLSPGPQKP
Summary of the method: as §1

GABPA = biological target: T3, GABPA (Homo sapiens, UniProt Q06546 1-454); details: protein: recombinant; tags: N-terminal GST; dsDNA, one strand shown
T3 sequence: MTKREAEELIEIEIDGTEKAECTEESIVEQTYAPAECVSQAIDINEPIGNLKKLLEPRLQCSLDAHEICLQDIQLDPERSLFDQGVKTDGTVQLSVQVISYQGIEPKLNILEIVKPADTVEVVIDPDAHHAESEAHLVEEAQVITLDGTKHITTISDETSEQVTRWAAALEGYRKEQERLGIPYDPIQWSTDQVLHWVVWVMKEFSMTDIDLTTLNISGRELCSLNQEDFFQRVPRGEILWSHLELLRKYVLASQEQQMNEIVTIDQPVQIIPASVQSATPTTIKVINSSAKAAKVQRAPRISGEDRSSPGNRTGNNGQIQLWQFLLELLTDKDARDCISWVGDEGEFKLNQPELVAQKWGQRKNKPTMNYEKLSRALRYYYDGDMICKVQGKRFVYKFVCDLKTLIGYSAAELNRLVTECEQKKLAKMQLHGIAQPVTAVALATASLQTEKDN
Summary of the method: as §1

ERG = biological target: T4, ERG (Homo sapiens, UniProt P11308 1-479); details: protein: recombinant; tags: N-terminal GST; dsDNA, one strand shown
T4 sequence: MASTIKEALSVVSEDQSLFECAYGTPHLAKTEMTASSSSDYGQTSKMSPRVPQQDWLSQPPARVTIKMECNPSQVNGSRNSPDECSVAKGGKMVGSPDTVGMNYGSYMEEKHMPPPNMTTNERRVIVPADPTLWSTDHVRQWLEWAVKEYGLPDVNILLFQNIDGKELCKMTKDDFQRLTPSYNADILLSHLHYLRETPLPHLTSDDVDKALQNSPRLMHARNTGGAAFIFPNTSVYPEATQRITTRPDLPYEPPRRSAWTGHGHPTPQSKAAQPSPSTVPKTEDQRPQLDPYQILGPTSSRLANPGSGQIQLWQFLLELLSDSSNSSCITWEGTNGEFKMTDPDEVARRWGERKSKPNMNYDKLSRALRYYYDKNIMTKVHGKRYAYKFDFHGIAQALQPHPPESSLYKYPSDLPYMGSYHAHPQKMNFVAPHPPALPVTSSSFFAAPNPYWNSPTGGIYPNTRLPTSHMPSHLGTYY
Summary of the method: as §1

ELF1 = ELF1 (Homo sapiens, UniProt P32519 1-619); details: protein: recombinant; tags: N-terminal GST; dsDNA, one strand shown
Summary of the method: as §1

EHF = biological target: T5, EHF (Homo sapiens, UniProt Q9NZC4 1-300); details: protein: recombinant; tags: N-terminal GST; dsDNA, one strand shown
T5 sequence: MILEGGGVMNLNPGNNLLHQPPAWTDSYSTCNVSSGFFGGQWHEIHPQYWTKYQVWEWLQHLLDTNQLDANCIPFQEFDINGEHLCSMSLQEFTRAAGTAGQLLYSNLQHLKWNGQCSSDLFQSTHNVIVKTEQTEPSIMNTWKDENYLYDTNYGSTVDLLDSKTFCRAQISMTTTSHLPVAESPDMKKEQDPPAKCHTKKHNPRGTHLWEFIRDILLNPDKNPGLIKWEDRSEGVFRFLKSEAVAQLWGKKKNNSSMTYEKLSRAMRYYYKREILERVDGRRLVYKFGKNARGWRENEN
Summary of the method: as §1

SPI1 = SPI1 (Homo sapiens, UniProt P17947 1-270); details: protein: recombinant; tags: N-terminal GST; dsDNA, one strand shown
Summary of the method: as §1

SPIB = SPIB (Homo sapiens, UniProt Q01892 1-262); details: protein: recombinant; tags: N-terminal GST; dsDNA, one strand shown
Summary of the method: as §1

ELK3 = biological target: T6, ELK3 (Homo sapiens, UniProt P41970 1-407); details: protein: recombinant; tags: N-terminal GST; dsDNA, one strand shown
T6 sequence: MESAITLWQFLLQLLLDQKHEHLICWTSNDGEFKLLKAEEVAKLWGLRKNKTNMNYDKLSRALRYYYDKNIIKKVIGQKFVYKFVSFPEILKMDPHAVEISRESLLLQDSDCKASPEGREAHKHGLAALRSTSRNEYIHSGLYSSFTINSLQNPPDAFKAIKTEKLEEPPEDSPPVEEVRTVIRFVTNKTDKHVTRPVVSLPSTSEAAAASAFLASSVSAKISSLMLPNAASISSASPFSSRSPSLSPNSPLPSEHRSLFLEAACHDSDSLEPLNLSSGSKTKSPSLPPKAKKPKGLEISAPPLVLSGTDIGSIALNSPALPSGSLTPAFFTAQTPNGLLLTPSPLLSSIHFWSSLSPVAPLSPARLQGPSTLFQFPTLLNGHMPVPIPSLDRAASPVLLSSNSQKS
Summary of the method: as §1

FEV = biological target: T7, FEV (Homo sapiens, UniProt Q99581 1-238); details: protein: recombinant; tags: N-terminal GST; dsDNA, one strand shown
T7 sequence: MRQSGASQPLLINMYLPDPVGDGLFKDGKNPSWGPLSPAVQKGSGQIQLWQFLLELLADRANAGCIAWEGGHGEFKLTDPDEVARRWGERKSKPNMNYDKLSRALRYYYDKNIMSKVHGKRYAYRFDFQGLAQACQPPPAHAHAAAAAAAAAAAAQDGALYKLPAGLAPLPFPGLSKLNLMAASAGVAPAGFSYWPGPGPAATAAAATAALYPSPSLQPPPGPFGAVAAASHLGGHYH
Summary of the method: as §1

ETV5 = ETV5 (Homo sapiens, UniProt P41161 1-510); details: protein: recombinant; tags: N-terminal GST; dsDNA, one strand shown
Summary of the method: as §1

HSF1 = HSF1 (Homo sapiens, UniProt Q00613 1-529); details: protein: recombinant; tags: N-terminal GST; chain copies: 3; dsDNA, one strand shown
Summary of the method: as §1

SPIC = biological target: T8, SPIC (Homo sapiens, UniProt Q8N5J4 1-248); details: protein: recombinant; tags: N-terminal GST; dsDNA, one strand shown
T8 sequence: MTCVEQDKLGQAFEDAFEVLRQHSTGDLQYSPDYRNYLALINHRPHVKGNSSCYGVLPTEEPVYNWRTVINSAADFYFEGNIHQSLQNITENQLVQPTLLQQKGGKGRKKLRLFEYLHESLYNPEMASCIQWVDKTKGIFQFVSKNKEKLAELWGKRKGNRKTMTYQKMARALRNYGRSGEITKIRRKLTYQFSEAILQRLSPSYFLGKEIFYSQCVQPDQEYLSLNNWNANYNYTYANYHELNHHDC
Summary of the method: as §1

ELF4 = ELF4 (Homo sapiens, UniProt Q99607 1-663); details: protein: recombinant; tags: N-terminal GST; dsDNA, one strand shown
Summary of the method: as §1

ELK4 = biological target: T9, ELK4 (Homo sapiens, UniProt P28324-2 1-405); details: protein: recombinant; tags: N-terminal GST; dsDNA, one strand shown
T9 sequence: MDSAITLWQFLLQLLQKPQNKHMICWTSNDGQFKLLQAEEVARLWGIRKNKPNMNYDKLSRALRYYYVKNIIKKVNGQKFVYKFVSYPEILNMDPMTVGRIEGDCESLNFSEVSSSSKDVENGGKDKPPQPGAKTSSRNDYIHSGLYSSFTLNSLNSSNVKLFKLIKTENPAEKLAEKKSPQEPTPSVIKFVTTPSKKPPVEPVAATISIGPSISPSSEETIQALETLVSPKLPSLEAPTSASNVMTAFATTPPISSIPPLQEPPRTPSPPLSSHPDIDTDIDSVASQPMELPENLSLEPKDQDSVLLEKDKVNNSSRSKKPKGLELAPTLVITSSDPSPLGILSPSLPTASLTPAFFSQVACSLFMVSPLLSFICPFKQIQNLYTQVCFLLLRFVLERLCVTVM
Summary of the method: as §1

ETV2 = biological target: T10, ETV2 (Homo sapiens, UniProt O00321 1-342); details: protein: recombinant; tags: N-terminal GST; dsDNA, one strand shown
T10 sequence: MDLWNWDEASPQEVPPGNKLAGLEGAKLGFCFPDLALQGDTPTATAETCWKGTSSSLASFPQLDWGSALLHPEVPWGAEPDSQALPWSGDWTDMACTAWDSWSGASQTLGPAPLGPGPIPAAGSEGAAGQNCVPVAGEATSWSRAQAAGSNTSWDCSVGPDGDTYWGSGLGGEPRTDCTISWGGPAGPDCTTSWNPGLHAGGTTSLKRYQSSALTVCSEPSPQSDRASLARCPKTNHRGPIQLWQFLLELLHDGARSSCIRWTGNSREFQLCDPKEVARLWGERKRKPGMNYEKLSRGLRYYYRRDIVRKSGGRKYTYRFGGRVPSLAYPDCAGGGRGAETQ
Summary of the method: as §1

ELF3 = biological target: T11, ELF3 (Homo sapiens, UniProt P78545 1-371); details: protein: recombinant; tags: N-terminal GST; dsDNA, one strand shown
T11 sequence: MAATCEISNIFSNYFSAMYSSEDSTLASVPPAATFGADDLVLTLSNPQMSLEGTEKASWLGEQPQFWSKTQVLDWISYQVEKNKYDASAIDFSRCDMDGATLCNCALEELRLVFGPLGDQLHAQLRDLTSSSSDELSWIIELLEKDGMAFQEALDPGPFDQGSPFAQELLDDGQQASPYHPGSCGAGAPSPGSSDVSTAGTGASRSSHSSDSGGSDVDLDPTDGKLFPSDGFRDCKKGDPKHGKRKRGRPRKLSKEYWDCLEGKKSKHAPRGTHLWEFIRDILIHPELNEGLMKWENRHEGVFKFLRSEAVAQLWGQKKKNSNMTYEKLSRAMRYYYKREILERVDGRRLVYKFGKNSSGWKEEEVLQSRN
Summary of the method: as §1

CRX = CRX (Homo sapiens, UniProt O43186 1-299); details: protein: recombinant; tags: N-terminal GST; dsDNA, one strand shown
Summary of the method: as §1

ETV1 = ETV1 (Homo sapiens, UniProt P50549 1-477); details: protein: recombinant; tags: N-terminal GST; dsDNA, one strand shown
Summary of the method: as §1

Chain of ELF1 (P32519 whole entry): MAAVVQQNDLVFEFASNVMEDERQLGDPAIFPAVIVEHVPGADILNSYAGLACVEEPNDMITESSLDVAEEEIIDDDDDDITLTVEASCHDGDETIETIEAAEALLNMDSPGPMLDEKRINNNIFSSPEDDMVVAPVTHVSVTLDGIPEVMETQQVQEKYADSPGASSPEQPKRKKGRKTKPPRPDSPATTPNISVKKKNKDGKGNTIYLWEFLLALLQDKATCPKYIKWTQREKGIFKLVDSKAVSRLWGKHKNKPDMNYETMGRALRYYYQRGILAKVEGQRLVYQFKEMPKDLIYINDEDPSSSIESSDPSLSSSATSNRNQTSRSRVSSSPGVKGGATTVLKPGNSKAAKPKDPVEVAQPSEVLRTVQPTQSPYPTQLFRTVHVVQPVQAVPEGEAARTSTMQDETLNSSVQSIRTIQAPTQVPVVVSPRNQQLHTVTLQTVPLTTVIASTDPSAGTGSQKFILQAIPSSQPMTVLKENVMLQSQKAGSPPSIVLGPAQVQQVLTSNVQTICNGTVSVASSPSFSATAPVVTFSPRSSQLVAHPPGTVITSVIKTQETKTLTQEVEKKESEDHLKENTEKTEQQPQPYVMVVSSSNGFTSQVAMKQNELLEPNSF
Chain of SPIB (Q01892 whole entry): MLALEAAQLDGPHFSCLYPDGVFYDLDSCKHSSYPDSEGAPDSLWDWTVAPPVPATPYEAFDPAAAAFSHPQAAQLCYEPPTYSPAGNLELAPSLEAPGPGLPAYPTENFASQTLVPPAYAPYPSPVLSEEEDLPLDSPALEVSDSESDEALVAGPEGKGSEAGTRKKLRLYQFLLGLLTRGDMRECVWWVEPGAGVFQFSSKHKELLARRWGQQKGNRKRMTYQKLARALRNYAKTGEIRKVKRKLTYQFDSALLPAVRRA
Chain of HSF1 (Q00613 whole entry): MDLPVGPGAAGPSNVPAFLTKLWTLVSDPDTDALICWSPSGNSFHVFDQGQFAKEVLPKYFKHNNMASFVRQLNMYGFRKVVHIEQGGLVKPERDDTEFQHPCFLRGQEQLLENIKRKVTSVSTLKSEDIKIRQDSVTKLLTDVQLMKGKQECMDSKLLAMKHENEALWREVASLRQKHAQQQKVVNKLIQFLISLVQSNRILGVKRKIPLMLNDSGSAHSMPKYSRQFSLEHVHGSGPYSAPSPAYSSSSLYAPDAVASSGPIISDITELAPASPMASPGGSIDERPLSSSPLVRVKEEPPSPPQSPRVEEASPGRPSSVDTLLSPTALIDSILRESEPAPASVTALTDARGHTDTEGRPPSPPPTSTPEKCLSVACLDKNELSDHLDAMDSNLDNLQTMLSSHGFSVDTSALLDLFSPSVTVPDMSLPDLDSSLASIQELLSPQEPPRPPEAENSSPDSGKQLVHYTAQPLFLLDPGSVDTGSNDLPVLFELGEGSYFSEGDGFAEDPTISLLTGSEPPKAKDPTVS
Chain of ELF4 (Q99607 whole entry): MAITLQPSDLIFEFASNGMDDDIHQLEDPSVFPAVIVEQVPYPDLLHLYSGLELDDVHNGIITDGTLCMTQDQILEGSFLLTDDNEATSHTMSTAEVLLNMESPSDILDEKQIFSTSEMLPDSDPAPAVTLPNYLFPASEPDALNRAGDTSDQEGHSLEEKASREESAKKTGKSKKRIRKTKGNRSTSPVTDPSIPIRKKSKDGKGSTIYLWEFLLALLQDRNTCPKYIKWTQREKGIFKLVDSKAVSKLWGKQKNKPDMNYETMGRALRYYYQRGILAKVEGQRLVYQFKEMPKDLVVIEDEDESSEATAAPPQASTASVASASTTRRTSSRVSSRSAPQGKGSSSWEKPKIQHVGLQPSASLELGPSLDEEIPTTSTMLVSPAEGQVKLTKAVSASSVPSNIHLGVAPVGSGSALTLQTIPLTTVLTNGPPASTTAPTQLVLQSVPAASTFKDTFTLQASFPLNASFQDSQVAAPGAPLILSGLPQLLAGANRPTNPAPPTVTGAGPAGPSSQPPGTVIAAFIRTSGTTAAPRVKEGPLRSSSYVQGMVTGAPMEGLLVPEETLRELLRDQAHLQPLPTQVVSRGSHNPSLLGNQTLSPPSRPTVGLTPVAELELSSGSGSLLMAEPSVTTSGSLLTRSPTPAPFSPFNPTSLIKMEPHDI
Chain of ETV5 (P41161 whole entry): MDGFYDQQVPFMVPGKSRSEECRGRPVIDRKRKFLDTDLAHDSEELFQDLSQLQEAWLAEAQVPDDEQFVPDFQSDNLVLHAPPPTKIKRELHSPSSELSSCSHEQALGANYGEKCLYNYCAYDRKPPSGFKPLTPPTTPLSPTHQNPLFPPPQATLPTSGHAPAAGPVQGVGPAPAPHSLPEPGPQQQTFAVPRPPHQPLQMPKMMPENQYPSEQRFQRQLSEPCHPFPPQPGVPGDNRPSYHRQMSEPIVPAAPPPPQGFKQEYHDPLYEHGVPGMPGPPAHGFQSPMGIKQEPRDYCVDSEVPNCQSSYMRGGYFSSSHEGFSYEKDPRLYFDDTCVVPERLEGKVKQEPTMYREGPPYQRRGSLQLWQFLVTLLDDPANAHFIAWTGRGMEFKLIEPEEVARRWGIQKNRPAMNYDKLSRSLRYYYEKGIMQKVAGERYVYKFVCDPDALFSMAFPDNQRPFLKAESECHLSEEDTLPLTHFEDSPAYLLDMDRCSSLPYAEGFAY
Chain of CRX (O43186 whole entry): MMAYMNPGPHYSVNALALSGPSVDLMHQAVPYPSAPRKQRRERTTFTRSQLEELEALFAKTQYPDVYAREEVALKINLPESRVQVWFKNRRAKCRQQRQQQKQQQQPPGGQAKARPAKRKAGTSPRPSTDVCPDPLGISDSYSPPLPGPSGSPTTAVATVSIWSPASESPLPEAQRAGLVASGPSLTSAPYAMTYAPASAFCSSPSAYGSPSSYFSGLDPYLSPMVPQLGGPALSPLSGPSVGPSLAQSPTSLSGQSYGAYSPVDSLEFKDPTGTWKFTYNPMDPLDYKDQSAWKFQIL
Chain of ETV1 (P50549 whole entry): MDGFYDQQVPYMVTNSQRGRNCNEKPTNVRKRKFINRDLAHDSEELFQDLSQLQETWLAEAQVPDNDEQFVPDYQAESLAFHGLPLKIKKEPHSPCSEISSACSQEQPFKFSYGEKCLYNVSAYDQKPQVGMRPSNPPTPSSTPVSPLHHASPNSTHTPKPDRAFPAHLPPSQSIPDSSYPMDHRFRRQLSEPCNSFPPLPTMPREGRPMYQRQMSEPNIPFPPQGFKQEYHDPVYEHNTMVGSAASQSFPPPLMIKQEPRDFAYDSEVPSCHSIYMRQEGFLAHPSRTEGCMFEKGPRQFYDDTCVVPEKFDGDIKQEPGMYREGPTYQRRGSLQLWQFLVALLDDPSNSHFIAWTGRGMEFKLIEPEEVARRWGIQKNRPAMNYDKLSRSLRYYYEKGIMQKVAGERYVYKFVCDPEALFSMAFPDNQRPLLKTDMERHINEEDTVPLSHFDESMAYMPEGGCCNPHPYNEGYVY

ACTTAT
binding signal (FLI1): 1.4 fold enrichment (6-mer frequency, TF over GST control) | binding signal (ELK1): 1.4 fold enrichment (6-mer frequency, TF over GST control) | binding signal (GABPA): 1.47 fold enrichment (6-mer frequency, TF over GST control) | binding signal (ERG): 1.37 fold enrichment (6-mer frequency, TF over GST control) | binding signal (ELF1): 1.46 fold enrichment (6-mer frequency, TF over GST control) | binding signal (EHF): 1.41 fold enrichment (6-mer frequency, TF over GST control) | binding signal (SPI1): 1.39 fold enrichment (6-mer frequency, TF over GST control) | binding signal (SPIB): 1.38 fold enrichment (6-mer frequency, TF over GST control) | binding signal (ELK3): 1.5 fold enrichment (6-mer frequency, TF over GST control) | binding signal (FEV): 1.34 fold enrichment (6-mer frequency, TF over GST control) | binding signal (ETV5): 1.32 fold enrichment (6-mer frequency, TF over GST control) | binding signal (HSF1): 1.73 fold enrichment (6-mer frequency, TF over GST control) | binding signal (SPIC): 1.5 fold enrichment (6-mer frequency, TF over GST control) | binding signal (ELF4): 1.35 fold enrichment (6-mer frequency, TF over GST control) | binding signal (ELK4): 1.53 fold enrichment (6-mer frequency, TF over GST control) | binding signal (ETV2): 1.35 fold enrichment (6-mer frequency, TF over GST control) | binding signal (ELF3): 1.27 fold enrichment (6-mer frequency, TF over GST control) | binding signal (CRX): 2.2 fold enrichment (6-mer frequency, TF over GST control) | binding signal (ETV1): 1.42 fold enrichment (6-mer frequency, TF over GST control)
